Assay results reported in PubChem BioAssay (NCI).
The panel holds about 83,000 compounds, 20% with a hit somewhere; the sample as a whole holds those more often.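 Each cell line was grown in a 96-well plate and treated with one concentration of compound for 48 hours. Values below 10 were considered active.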 Activity calls are given as the source filed them.

test system: NCI-H522 lung; experiment: NCI-60 one-dose screen, 48 h (100 = growth as untreated, 0 = no growth, -100 = all killed); settings: 10 µM
Experimental: Growth inhibition of the NCI-H522 human Non-Small Cell Lung tumor cell line is measured as a screen for anti-cancer activity. Cells are grown in 96 well plates and exposed to the test compound for 48 hours. Compounds are tested at a single concentration, which is 10^-5 M for most compounds. The reported endpoint is percent growth (GI% or GIPRCNT), where numbers from 0 - 100% represent growth inhibition, and numbers from -100% - 0 represent cell death. For example, a value of 40 represents 60% growth inhibition. A value of 0 means no net growth occurred over the course of the experiment. A value of -40 indicates 40% of cells at the beginning of the experiment died by the end of the experiment. A value of -100 means all cells are dead at the end of the experiment.
NCI-60 Human Tumor Cell Lines Screen was performed using the standard one-dose NCI protocol, which is described in more detail at https://dtp.cancer.gov/discovery_development/nci-60/default.htm.
Compounds with GIPRCNT values below 10 were considered active. Activity score was based on GIPRCNT using the following formula: […]
Score is 0 for GIPRCNT values of 100 or above, 50 for GIPRCNT values of 0, and 100 for GIPRCNT values of -100.

Row | SMILES | growth
1 | CC(=O)Nc1ccc(C(=O)COc2cccc(/C=C3\CCc4ccccc4C3=O)c2)cc1 | 63.1% (inactive)
2 | CC(=O)c1ccccc1NC(=O)C(C)(c1ccccc1)c1ccccc1 | 77.3% (inactive)
3 | O=C(/C=C(\Nc1ccccc1)c1ccccc1)c1cn(-c2ccc([N+](=O)[O-])cc2)nn1 | 86.1% (inactive)
4 | O=C(Nc1ccc(Cl)cc1)Nc1ccccc1CNc1nc(Nc2ccc(OCCN3CCCC3)cc2)ncc1Cl | -17% (active)
5 | NC(=O)NS(=O)(=O)c1ccc(N2N=C(C(F)(F)F)CC2c2cc(C(F)(F)F)cc(C(F)(F)F)c2)cc1 (stereo not given) | 38.4% (inactive)
6 | C[C@H]1O[C@@H](O[C@H]2[C@@H](O)C[C@H](O[C@H]3[C@@H](O)C[C@H](O[C@H]4CC[C@]5(C)C6CC[C@]7(C)[C@@H](C8=CC(=O)OC8)CC[C@]7(O)C6CC[C@@H]5C4)O[C@@H]3C)O[C@@H]2C)C[C@H](O)[C@@H]1O (stereo not given in full) | -65% (active)
7 | O=Nc1c2cccnc2n2nnc3ccc(Cl)cc3c12 | -71.5% (active)
8 | Cc1ccc(OCC(=O)Nc2ccc(Oc3ccccc3)cc2)c([N+](=O)[O-])n1 | 33.2% (inactive)
9 | COc1cccc2c1C(=O)c1c(O)c3c(c(O)c1C2=O)C[C@@](O)(C(C)=O)C[C@@H]3O[C@H]1C[C@H](N)[C@H](O)[C@H](C)O1 | -89.3% (active)
10 | Cn1ccnc1C(=O)/C=C/c1ccc(C(=O)Nc2nc3ccccc3[nH]2)cc1 | 58.6% (inactive)
11 | COc1cc2c(cc1OC)C(=O)/C(=C/c1cccc(OCC(=O)c3ccccc3)c1)C2 | 48.3% (inactive)
12 | Cc1ccc(S(=O)(=O)NCCN2c3nc4ccccc4cc3Sc3cc4ccccc4nc32)cc1 | 52.8% (inactive)
13 | COc1ccc2c(c1)CC/C(=C\c1ccc(OCC(=O)Nc3nc4ccccc4s3)cc1)C2=O | 85.4% (inactive)
14 | C[C@]12CCC(=O)C=C1CCC1C2[C@@H](O)C[C@@]2(C)C1CC[C@]2(O)C(=O)COC(=O)CCC(=O)O (stereo not given in full) | 107% (inactive)
15 | COc1cc(/C=N/OC(=O)Nc2ccccc2)cc(OC)c1OC | 86.2% (inactive)
16 | CC1C(=O)NC2=Nc3ccccc3C(=O)NN21 (stereo not given) | 97.5% (inactive)
17 | CC(NC(N)=S)c1ccccc1 (stereo not given) | 102% (inactive)
18 | CCSc1nc(-c2cccs2)n2nc(-c3ccco3)cc2n1 | 91.8% (inactive)
19 | CSc1nc(Nc2ccc(S(=O)(=O)Nc3ccon3)cc2)c(C#N)c(-c2ccc(Cl)cc2)n1 | 84.9% (inactive)
20 | OCCN1CCN(CCCN2c3ccccc3Sc3ccc(C(F)(F)F)cc32)CC1 | 19.5% (inactive)

Row | SMILES | growth
21 | Nc1ccn(C2O[C@H](CO)[C@@H](O)[C@@H]2O)c(=O)n1 (stereo not given in full) | 68.1% (inactive)
22 | O[N+]1=CC=CCC1=S.On1ccccc1=S.[Zn] | -92.4% (active)
23 | COc1ccc(C(=O)COc2cccc(/C=C3\COc4ccc5ccccc5c4C3=O)c2)cc1 | 44.1% (inactive)
24 | O=C1Nc2ccc(Cl)cc2/C1=C/c1cccs1 | 96.2% (inactive)
25 | Cc1cn(C(C=O)OC(C=O)CO)c(=O)[nH]c1=O (stereo not given) | 98% (inactive)
26 | O=C(NCCCl)NCCN1c2nc3ccccc3cc2Sc2cc3ccccc3nc21 | 55.4% (inactive)
27 | O=C(COc1cccc(/C=C2\Oc3ccc4ccccc4c3C2=O)c1)c1ccc([N+](=O)[O-])cc1 | 35.8% (inactive)
28 | CC(=O)Nc1ccc(C(=O)COc2ccc(/C=C3\CCc4ccccc4C3=O)cc2)cc1 | 92.4% (inactive)
29 | COc1ccc2nc(N/N=C(\C)c3ccccn3)cc(C)c2c1 | -20.8% (active)
30 | COc1cc(/C(Cl)=C/C=C/C(=O)c2c(C)[n+]([O-])c3ccc(Cl)cc3[n+]2[O-])cc(OC)c1OC | -33.4% (active)
31 | Cc1ccc(C(NC(=O)c2ccccc2)c2ccc3cccnc3c2O)cc1 (stereo not given) | -5.42% (active)
32 | CCSc1nc(-c2ccco2)n2nc(-c3ccco3)cc2n1 | 101% (inactive)
33 | CCOC(=O)Nc1cc(-c2ccc(C)c(NS(C)(=O)=O)c2)nn2c(C)nnc12 | -11.8% (active)
34 | COc1cc(/C=C2\CN(C)CC3=C2Nc2nc(SC)[nH]c(=O)c2C3c2cc(OC)c(OC)c(OC)c2)cc(OC)c1OC (stereo not given) | 37.8% (inactive)
35 | N#Cc1ncc(-c2ccc(C(F)(F)F)cc2)c(NC2CCCCCC2)n1 | -4.74% (active)
36 | CSc1nc(N)c2c(n1)N(C)C=NS2(=O)=O | 105% (inactive)
37 | O=C(O)c1ccc(CNS(=O)(=O)c2ccc3ccccc3c2)cc1 | 104% (inactive)
38 | COc1ccc(CNC(=O)c2c(C)n([O-])c3ccccc3[n+]2=O)cc1 | -15.1% (active)
39 | C[C@H]1O[C@@H](O[C@H]2[C@@H](O)C[C@H](O[C@H]3[C@@H](O)C[C@H](O[C@H]4CC[C@]5(C)C6C[C@@H](O)[C@]7(C)[C@@H](C8=CC(=O)OC8)CC[C@]7(O)C6CC[C@@H]5C4)O[C@@H]3C)O[C@@H]2C)C[C@H](O)[C@@H]1O (stereo not given in full) | -83.9% (active)
40 | C[N+]1(C)C2CC[C@@H]1CC(OC(=O)C(O)c1ccccc1)C2 (stereo not given in full) | 110% (inactive)
